# High-throughput results (PubChem)
# TDP1 inh – TDP1 (human) enzyme inhibition. AID 485290. recombinant TDP1, AlphaScreen DNA substrate cleavage. actives 0.28% (n = 350,000). Potency, µM (doses to about 130 µM), for inactives: at the top dose activity change, negative = inhibition, actives largely listed as inhibitors. Q9NUW8; further: potency means the concentration at half of the fitted maximal effect; on the % scale 0 is the no-effect control and ±100 the full control effect; nearly all actives have a fitted effect of over 40% in size
# Target sequence (Q9NUW8 whole entry, looked up): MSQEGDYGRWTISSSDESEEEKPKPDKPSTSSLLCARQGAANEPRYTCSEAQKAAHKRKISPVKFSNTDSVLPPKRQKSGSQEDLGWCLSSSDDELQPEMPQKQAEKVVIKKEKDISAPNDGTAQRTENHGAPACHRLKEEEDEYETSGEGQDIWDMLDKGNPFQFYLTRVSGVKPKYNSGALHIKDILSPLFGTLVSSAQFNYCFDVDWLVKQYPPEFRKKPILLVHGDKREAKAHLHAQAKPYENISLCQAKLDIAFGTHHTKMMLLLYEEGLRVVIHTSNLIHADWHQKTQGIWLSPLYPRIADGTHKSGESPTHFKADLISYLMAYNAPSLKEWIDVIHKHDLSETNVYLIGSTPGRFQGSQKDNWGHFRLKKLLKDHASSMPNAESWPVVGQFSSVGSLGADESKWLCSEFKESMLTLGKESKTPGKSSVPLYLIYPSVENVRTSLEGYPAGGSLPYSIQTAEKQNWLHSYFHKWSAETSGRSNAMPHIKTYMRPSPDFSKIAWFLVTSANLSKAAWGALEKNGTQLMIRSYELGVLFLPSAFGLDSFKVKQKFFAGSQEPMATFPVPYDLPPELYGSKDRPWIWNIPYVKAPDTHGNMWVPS
#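 Enzyme-compound mixtures sat 15 min at room temperature, followed by a 5 min reaction with 15 nM final substrate and 10 min with AlphaScreen beads. Recombinant human Tdp1 was used at 1 nM final.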
# DT40 TDP1 no CPT – qHTS for Inhibitors of human tyrosyl-DNA phosphodiesterase 1 (TDP1): qHTS in cells in absence of CPT; DT40 Tdp1-/- hTDP1 cells, no CPT, ATP luminescence, 48 h; AID 686978, 2013; Potency, µM (series often up to 46.2 µM), for the others: at the top dose activity change, negative = growth inhibition, hits mostly inhibitors; actives 15% (n = 420,000); further: potency means the concentration at half of the fitted maximal effect; on the % scale 0 is the no-effect control and ±100 the full control effect; nearly all actives have a fitted effect of over 55% in size
#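 No-CPT arm: Tdp1-/-;hTDP1 DT40 cells (400/well) plus compounds, incubated ≥48 hr at 37 °C. Readout CellTiter-Glo luminescence.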
# TGFb inhibitor – inhibitors of TGF-b signaling; HepG2 CAGA-GFP TGF-b/SMAD3 reporter, GFP fluorescence, 18 h; TGF-beta stimulated, 500 pg/mL final; Potency, µM (top dose mostly 46.1 µM), inactives show at the top dose activity, negative = inhibition, hits mostly inhibitors; actives 1.2% (n = 410,000); AID 588855; further: potency means the concentration at half of the fitted maximal effect; on the % scale 0 is the no-effect control and ±100 the full control effect; nearly all actives have a fitted effect of over 65% in size
#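 HEPG2 CAGA-GFP cells (1000/well, DMEM with 1% FBS) were pre-incubated 2 h at 37 degrees C, given compound by pin tool, then stimulated with TGF-beta at 500 pg/mL final for 18 h before per-cell GFP fluorescence imaging.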
# HepG2 viability – kills HepG2 cells in TGF-b inhibitor counter-screen. actives 0.76% (n = 410,000). AID 588856. Potency, µM (doses to about 46.1 µM), for inactives: top-dose activity change, negative = cytotoxicity, hits mostly cytotoxic. HepG2 CAGA-GFP viability, ATP luminescence, 18 h; further: potency means the concentration at half of the fitted maximal effect
#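 HepG2 CAGA-GFP cells (1000/well, DMEM with 1% FBS) received compound, then TGF-beta at 500 pg/mL final, and were incubated 18 hours at 37 degrees C. Viability was read by CellTiter-Glo luminescence. Media-only wells were set as complete cell-killing and DMSO as no toxicity.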
# DT40 TDP1 CPT – growth inhibition of DT40 Tdp1-/-;hTDP1 cells with camptothecin (screen for TDP1 inhibitors); Potency, µM (doses to about 46.2 µM), inactives show at the top dose activity change, negative = growth inhibition, usual class: inhibitors; actives 12% (n = 420,000); chicken DT40 Tdp1-/-;hTDP1 cells + 20 nM CPT, ATP luminescence, 48 h; AID 686979; further: potency means the concentration at half of the fitted maximal effect; on the % scale 0 is the no-effect control and ±100 the full control effect; nearly all actives have a fitted effect of over 55% in size
#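 Chicken DT40 Tdp1-/- cells complemented with human TDP1, 400 cells/well, exposed to compounds plus 20 nM camptothecin for at least 48 h at 37 C; viability read as ATP content by CellTiter-Glo luminescence.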
# IL1B secr inh – blocks inflammasome-driven IL-1 beta release | activity change, % at 57.5 µM | AID 743279 | actives 4.7% (n = 360,000) | THP-1 LPS/ATP IL-1B secretion, AlphaLISA, 16 h; active compounds read low; in the data active means activity change below about -50%; inconclusive means mostly about -30% to -49%; further: on the % scale 0 is the no-effect control and ±100 the full control effect
#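 THP-1 cells pretreated 1 hr with compounds (up to 57.5 uM final), then stimulated with LPS (250 ng/mL final) plus ATP (1.25 mM final); secreted IL-1B measured by AlphaLISA after 16 hr, decreased signal indicating inhibition.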
# * marks the source's active call; other numbers are inactive results; i = inactive; ? = inconclusive; . = no result given; [ ] = dose if it differs, or a comment. Shown are actives, neighbours in structure and some others; about 18% of the full set was active somewhere. Unless noted, the call rests on the fitted dose curve; in most records, active means well fitted curve in the direction sought with a large enough effect; inconclusive means small, poorly fitted or top-dose-only effect, or another doubt; inactive means no such curve, though single readings can be large; an effect the other way counts as inactive or inconclusive.
SMILES,TDP1 inh,DT40 TDP1 no CPT,TGFb inhibitor,HepG2 viability,DT40 TDP1 CPT,IL1B secr inh
CCOc1ccc(Nc2nc3ccccc3n3cnnc23)cc1,.,23µM*,?,-33%,?,0
CNC(=O)CN(c1ccc(C23CC4CC(CC(C4)C2)C3)cc1)S(C)(=O)=O,3%,26µM*,-18%,-9%,?,-6
Cn1c(SCC(=O)NCc2ccccc2)nc2ccccc21,1%,-12%,1%,-22%,-28%,0
Cn1c(CN2CCOCC2)nc2cc(NC(=O)c3ccccc3[N+](=O)[O-])ccc21,-2%,-3%,-5%,1%,-11%,.
Cc1nnc(SCc2ccc(Cl)cc2)c2cc3occc3n12,5%,?,?,-46%,?,.
COCCNc1nc(-c2ccc(OC)cc2C)c2sc(-c3ccccc3)cc2n1,.,16µM*,1%,-10%,21µM*,-11
COc1ccc(CC(=O)Nc2ccc(S(=O)(=O)N3CCCC3)cc2)c(OC)c1,1%,-5%,-3%,-3%,-28%,0
CC1(C)CC(=O)C(C=NCCN2CCN(C3CC(=O)N(c4ccc(Br)cc4)C3=O)CC2)=C(O)C1 (centres undefined),0%,-11%,2%,0%,?,8
CCC1CN(C(=O)Nc2cccc(C)c2)c2cc(C)ccc2O1 (centres undefined),4%,21µM*,-2%,-10%,?,0
CCn1c(=S)sc2c(=O)[nH]c(SCC(=O)Nc3cc(OC)ccc3OC)nc21,5%,25%,-21%,0%,-17%,40
Cc1cc(Cl)c(S(N)(=O)=O)cc1OCC(=O)NC1CCCCC1,5%[56.1 µM],-17%,0%,-29%,-21%,-4
COc1cc(/C=C(/C#N)c2ccc(C)cc2)ccc1Oc1ccc([N+](=O)[O-])cn1,-4%,?,?,-23%,?,-69*
CN(C)c1cccc(NC(=O)C2(C)CC2(Cl)Cl)c1 (centres undefined),3%,-1%,-6%,1%,5%,-2
Cc1cc2[nH]c3c(=O)n(Cc4ccccc4F)ncc3c2s1,0%,.,.,.,.,.
Cn1cnc([N+](=O)[O-])c1Sc1nc(N)nc2c1ncn2Cc1ccccc1,.,?,-15%,-1%,?,-101*
COc1ccccc1C(CNc1nc(C(F)(F)F)nc2ccccc12)N(C)C (centres undefined),5%,21µM*,13%,-18%,?,-15
CN1CCN(NC(=O)CN2C(=O)/C(=C/c3ccccc3Cl)SC2=S)CC1,0%,?,-3%,-14%,?,-6
O=C(Cc1cscn1)N1CCOc2ccc(CN3CCN(c4ccccn4)CC3)cc2C1,.,-14%,.,.,-1%[9.04 µM],.
CCc1ccc2[nH]c(=O)c(C3C(C#N)=C(N)Oc4c3ccc3cccnc43)cc2c1 (centres undefined),10%,8.2µM*,?,-4%,12µM*,99
CN1/C(=C/C(=O)C2CC2)C(C)(C)c2ccccc21,-1%,23µM*,-15%,-12%,?,40
CNC(=S)N(CCCN(C)C)Cc1cc2cc3c(cc2[nH]c1=O)OCCO3,.,14%,-9%,0%,-5%,-15
COc1cccc(COC(=O)C(Cc2ccccc2)NC(=O)c2ccco2)c1 (centres undefined),.,6%,4%,-31%,0%,16
COc1cc(Cl)ccc1OC1(C)CCN(Cc2ccccc2OC(F)F)C1 (centres undefined),.,21µM*,?,-32%,21µM*,-5
O=C(c1ccc2nc(Cc3cccc(Cl)c3)oc2c1)N1CCC(O)CC1,2%,-2%,0%,0%,-5%,0
OC(c1ccccc1)c1ncc(-c2ccc(Cl)cc2)[nH]1 (centres undefined),.,-10%,2%,-5%,-3%,19
SMILES,TDP1 inh,DT40 TDP1 no CPT,TGFb inhibitor,HepG2 viability,DT40 TDP1 CPT,IL1B secr inh
C[C@H](CO)N1C[C@H](C)[C@@H](CN(C)C(=O)Nc2ccccc2)Oc2c(NC(=O)Nc3ccc4c(c3)OCO4)cccc2C1=O,1%,?,18%,10%,13µM*,1
Cc1ccc(NC(=O)CCCn2c(=O)c3cccn3c3ccccc32)cc1C,0%,12µM*,-10%,-38%,16µM*,.
CCc1nn(C(C)C(=O)N2CCN(c3ccc(OC)cc3)CC2)c(=O)c2cc3occc3n12 (centres undefined),6%,7.3µM*,?,-22%,4.6µM*,22
CCCCCN1CSC(=S)N(Cc2ccccc2)C1,0%,3.7µM*,10µM*,-9%,4.6µM*,-95*
COC(=O)C1(C(=O)OC)C[C@H](/C=C/c2ccccc2)N(Cc2ccccc2OC)[C@@H]1c1ccccc1,.,15µM*,.,.,?,0
COc1ccc(/C=C/c2onc(C)c2S(=O)(=O)N2CCC(C(=O)N3CCC(C)CC3)CC2)cc1,1%,16µM*,?,-17%,16µM*,?
Cc1cccc(COC[C@H](Cc2ccccc2)N2CCN(C(=O)c3cccc(C)c3)CCC2=O)c1,5%,?,.,.,?,-13
COc1ccccc1/C=C\C(=O)O,-4%[56.1 µM],-5%,.,.,-7%,.
Cc1ccccc1NC(=O)Cc1nnc(SCC(=O)NC2=NCCS2)n1C,.,-11%,1%,-3%,-10%,21
CC(=O)OCCN(C)c1cc(SC(C)C)c2nonc2c1[N+](=O)[O-],0%,16µM*,2%,2%,13µM*,-68*
CC1CCN(S(=O)(=O)c2ccc3nc(Nc4cccc(F)c4)ccc3c2)CC1,-8%,21µM*,?,-55%,21µM*,.
CN1/C(=C\C(=O)COC(=O)c2nccnc2N)C(C)(C)c2ccccc21,.,?,1%,-33%,?,6
Cc1ccc(NC(=O)NN2CCN(C)CC2)cc1C,2%,2%,2%,1%,-27%,-7
